Percent Effect data for 11 molecules are collected here from ChEMBL document CHEMBL3988442, “University of Dundee, Small-Polar-MMV Screening Library” (2021).

For some assays here: Potency and affinity values are given separately.

Common to all, as to parameters: scale not given: direction of the effect not stated beside the values
Experiment [1] has as its target Protein translocase subunit SecA (Escherichia coli (strain K12)) (UniProt P10408). The experiment in a line: Assay to Identify E. coli SecA ATPase Inhibitors. The conditions noted are these: 30 µM. The class given is functional.
The target in experiment [2] is T1, Ubiquitin-activating enzyme e1, putative (Leishmania donovani (strain BPK282A1)) (UniProt E9BSI1).
T1 sequence (whole entry): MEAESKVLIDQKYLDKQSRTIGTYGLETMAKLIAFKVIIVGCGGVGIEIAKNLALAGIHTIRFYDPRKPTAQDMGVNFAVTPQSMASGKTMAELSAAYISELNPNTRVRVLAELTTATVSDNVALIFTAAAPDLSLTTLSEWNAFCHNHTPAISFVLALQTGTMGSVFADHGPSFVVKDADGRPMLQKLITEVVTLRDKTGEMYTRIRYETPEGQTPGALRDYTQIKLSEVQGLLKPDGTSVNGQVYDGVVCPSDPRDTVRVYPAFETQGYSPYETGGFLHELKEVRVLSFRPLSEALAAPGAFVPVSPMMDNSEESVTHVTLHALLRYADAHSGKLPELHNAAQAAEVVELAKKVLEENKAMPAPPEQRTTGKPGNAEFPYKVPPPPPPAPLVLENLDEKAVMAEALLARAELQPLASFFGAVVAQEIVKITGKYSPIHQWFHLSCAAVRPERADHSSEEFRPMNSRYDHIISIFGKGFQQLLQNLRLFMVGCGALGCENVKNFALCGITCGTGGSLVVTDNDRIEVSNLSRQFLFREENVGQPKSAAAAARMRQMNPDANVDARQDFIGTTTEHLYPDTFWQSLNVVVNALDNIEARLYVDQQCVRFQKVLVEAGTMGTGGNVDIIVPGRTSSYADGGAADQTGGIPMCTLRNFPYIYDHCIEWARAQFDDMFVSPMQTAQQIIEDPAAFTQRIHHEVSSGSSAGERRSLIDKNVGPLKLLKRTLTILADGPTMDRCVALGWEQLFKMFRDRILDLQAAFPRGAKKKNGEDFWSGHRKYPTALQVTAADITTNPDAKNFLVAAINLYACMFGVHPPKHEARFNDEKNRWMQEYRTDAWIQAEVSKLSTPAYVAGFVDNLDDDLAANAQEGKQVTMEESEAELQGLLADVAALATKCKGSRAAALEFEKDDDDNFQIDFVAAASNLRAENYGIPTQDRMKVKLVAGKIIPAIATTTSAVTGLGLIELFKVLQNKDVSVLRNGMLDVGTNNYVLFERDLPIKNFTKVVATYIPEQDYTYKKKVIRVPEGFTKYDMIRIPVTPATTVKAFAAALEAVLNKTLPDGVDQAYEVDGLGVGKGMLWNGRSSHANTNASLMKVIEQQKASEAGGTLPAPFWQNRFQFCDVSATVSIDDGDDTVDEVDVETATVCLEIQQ
The experiment in a line: Leishmania donovani Ubiquitin Activating Enzyme (LdE1). The class given is functional. The conditions noted are these: 30 µM.

Experiment [3] has as its target Sialic acid-binding Ig-like lectin 9 (Homo sapiens) (UniProt Q9Y336). In words: Hs-Siglec9 ALPHAscreen SOP 20170721. The conditions noted are these: 10 µM. On the technique in general: Bead proximity is the source of the signal in Alpha formats.
The test system of the next experiment is Trypanosoma cruzi. The experiment in a line: Trypanosoma cruzi phosphomannomutase and mannose-1-phosphate guanylyltransferase assay. It counts as functional. The conditions noted are these: 10 µM.
The target of experiment [4] is T2, Arginase-2, mitochondrial (Homo sapiens) (UniProt P78540).
T2 sequence (whole entry): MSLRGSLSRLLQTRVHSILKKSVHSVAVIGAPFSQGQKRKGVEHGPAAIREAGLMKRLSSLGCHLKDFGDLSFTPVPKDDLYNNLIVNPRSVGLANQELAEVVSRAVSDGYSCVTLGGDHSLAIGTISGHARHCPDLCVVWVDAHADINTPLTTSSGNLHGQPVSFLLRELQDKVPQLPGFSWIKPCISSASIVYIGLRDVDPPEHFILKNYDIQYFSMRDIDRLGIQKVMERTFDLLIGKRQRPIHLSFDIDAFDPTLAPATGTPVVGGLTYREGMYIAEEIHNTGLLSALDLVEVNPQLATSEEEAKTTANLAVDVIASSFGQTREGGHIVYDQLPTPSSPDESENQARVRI
In words: in vitro enzyme assay to detect the production of urea directly proportional to the activity of Arginase II. Note: in the data most compounds retested in dose-response had high values. The class given is functional. The conditions noted are these: 33.3 µM.

Experiment [5] concerns the target T3, Proteasome subunit beta (Trypanosoma cruzi) (UniProt O96673).
T3 sequence (whole entry): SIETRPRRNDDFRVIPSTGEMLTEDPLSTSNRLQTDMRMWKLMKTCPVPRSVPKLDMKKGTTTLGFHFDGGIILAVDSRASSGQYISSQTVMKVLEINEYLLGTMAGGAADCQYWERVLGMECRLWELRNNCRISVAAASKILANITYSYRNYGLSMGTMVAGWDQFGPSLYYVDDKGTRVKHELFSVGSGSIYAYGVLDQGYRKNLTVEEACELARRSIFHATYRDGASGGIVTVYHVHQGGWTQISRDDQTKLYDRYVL
In words: Trypanosoma cruzi proteasome chymotrypsin-like activity (TcProtChymo) assay. Note: in the data most compounds retested in dose-response had high values. The class given is functional. The conditions noted are these: 9.37 µM.

The species entered for a further experiment is Homo sapiens. The experiment in a line: To identify inhibition of the IFN signalling (Jak-Stat) pathway via expression of an eGFP reporter gene under the control of an IFN-stimulated response element (ISRE) containing MxA promoter. It counts as functional. The conditions noted are these: 30 µM.
The target of experiment [6] is T4, Tyrosyl-tRNA synthetase, putative (Trypanosoma cruzi (strain CL Brener)) (UniProt Q4DSP6).
T4 sequence (whole entry): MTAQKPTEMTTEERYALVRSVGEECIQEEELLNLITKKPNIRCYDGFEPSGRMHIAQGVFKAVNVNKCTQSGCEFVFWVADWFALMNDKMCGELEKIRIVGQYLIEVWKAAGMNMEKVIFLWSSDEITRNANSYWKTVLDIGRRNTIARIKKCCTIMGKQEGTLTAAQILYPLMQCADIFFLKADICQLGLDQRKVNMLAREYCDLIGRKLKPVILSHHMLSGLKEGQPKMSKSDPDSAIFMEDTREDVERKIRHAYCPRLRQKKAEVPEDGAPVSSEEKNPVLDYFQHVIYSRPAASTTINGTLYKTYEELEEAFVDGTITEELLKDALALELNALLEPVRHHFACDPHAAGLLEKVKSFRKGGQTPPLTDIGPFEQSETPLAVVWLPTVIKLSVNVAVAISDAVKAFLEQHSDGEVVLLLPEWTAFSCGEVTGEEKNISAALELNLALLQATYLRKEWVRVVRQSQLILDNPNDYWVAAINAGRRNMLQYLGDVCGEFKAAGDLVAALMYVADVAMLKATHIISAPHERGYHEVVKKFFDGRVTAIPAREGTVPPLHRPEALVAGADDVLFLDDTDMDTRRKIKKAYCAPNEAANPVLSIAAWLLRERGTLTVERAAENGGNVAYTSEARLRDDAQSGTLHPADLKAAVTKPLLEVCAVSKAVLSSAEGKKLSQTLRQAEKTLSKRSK
The experiment in a line: Trypanosoma cruzi tyrosyl tRNA synthetase (TcYRS) _High Tyrosine SOP. Note: in the data most compounds retested in dose-response had high values. It counts as functional. The conditions noted are these: 30 µM.

The target of experiment [7] is T4, Tyrosyl-tRNA synthetase, putative (Trypanosoma cruzi (strain CL Brener)). In words: Trypanosoma cruzi tyrosyl tRNA synthetase (TcYRS) SOP. It counts as functional. The conditions noted are these: 30 µM.
The target in experiment [8] is Chromo domain-containing protein 1 (Saccharomyces cerevisiae (strain ATCC 204508 / S288c) (Baker's yeast)) (UniProt P32657). In words: ScCHD-1 Enzyme Inhibition Assay. Note: in the data most compounds retested in dose-response had high values. It counts as functional. The conditions noted are these: 30 µM.
Chain of Chromo domain-containing protein 1 (Saccharomyces cerevisiae (strain ATCC 204508 / S288c) (Baker's yeast)) (P32657 whole entry, the tested form may be a part): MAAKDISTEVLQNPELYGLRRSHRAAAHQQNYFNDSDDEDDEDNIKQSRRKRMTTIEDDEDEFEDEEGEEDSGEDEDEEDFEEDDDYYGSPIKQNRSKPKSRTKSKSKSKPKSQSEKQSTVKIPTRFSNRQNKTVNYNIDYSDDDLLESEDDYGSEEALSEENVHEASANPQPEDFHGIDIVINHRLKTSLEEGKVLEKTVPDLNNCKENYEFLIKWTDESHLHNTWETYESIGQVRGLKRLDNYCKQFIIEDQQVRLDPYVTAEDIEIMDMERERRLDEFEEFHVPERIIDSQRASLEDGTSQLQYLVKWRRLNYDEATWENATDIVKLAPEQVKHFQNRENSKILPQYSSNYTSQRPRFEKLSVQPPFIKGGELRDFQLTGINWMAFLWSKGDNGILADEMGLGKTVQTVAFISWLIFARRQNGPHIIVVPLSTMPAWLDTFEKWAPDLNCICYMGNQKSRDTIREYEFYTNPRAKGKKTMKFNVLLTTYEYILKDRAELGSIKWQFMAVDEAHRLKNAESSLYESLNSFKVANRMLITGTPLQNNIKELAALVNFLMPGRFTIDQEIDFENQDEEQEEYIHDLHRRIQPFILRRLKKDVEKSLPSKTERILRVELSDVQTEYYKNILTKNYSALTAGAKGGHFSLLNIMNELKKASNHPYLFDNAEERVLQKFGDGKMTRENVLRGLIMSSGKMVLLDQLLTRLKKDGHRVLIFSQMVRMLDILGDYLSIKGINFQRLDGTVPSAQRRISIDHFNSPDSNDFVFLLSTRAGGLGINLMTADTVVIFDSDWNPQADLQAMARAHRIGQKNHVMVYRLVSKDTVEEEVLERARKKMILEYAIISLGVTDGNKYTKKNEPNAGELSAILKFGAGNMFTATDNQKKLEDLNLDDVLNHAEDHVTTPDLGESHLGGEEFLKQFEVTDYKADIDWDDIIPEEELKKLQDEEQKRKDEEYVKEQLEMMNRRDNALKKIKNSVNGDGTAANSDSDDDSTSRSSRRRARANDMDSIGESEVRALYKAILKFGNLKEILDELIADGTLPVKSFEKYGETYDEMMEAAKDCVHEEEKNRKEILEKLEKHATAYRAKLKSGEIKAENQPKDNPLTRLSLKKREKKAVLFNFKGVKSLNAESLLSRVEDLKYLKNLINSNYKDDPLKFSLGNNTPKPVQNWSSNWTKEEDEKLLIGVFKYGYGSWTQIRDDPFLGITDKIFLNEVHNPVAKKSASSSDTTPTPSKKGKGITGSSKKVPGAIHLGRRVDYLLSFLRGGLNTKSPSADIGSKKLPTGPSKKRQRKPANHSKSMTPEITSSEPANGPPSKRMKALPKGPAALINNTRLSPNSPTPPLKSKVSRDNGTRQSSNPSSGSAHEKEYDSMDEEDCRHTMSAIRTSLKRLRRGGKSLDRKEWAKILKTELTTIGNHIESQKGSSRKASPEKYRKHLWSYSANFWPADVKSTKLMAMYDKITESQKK

Chain of Protein translocase subunit SecA (Escherichia coli (strain K12)) (P10408 whole entry): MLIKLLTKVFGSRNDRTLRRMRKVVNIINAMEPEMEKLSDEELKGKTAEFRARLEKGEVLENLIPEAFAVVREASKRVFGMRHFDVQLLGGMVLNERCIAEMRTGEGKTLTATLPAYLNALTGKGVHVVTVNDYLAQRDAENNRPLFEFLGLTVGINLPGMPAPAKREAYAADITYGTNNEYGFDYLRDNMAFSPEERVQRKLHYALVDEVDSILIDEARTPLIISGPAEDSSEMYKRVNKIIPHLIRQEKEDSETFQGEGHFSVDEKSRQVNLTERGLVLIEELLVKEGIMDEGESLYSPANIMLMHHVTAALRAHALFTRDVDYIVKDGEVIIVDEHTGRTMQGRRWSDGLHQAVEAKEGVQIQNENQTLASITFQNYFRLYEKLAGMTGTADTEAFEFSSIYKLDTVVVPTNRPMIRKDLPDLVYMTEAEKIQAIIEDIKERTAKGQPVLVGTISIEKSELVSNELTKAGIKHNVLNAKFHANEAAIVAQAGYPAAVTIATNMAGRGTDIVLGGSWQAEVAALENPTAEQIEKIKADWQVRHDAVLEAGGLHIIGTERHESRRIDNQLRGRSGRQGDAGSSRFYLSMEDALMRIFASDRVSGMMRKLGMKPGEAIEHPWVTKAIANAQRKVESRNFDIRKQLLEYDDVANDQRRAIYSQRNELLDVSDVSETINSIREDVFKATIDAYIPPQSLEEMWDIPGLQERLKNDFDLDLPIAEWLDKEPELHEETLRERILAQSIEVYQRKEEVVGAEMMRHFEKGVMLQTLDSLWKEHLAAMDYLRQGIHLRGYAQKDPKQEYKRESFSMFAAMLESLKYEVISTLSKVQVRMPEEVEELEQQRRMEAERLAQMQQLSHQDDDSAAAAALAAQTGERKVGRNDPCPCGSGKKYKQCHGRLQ
Chain of Sialic acid-binding Ig-like lectin 9 (Homo sapiens) (Q9Y336 whole entry): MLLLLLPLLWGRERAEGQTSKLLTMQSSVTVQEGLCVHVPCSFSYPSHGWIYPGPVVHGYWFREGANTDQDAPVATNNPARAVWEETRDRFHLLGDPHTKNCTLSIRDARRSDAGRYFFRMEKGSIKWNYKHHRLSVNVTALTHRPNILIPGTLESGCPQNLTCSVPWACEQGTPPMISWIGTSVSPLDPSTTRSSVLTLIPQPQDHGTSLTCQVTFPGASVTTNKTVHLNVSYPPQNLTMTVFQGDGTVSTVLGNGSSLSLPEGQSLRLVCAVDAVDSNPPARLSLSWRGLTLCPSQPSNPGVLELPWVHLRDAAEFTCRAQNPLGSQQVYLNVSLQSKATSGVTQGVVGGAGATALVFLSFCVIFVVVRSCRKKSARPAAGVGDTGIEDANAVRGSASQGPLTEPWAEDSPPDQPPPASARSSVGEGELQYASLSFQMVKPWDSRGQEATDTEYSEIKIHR

Regarding `CN1CCOC(CNC(=O)CCCOc2ccccc2F)C1` (stereo not given), the Percent Effect in [1] was -2.16%; in experiment [2] it was 12.8%; in [3], 3.45%; in the experiment on Trypanosoma cruzi it was 1.6%; in [4], 2.87%; in [5] it was 18.5%. Further, the Percent Effect was 18.2% in the experiment filed under Homo sapiens, 10.1% in experiment [6], 22.9% in experiment [7] and -4.86% in experiment [8].

With `Cc1ccc(Cl)cc1N1CCC(CNC(=O)CCn2ccnn2)C1` (stereo not given), the Percent Effect in experiment [1] was -2.11%; in experiment [2], 12.8%; in experiment [3], -5.81%; in the experiment with Trypanosoma cruzi, -2.35%; in experiment [4], 8.61%; in [5], 15.8%. Further, the Percent Effect in the experiment filed under Homo sapiens was 24.6%; in [6] it was 5.26%; in experiment [7], 18.1%; in experiment [8], 0.402%.

Regarding `CCn1cc(NC(=O)NCc2ccc3c(c2)OCCO3)cn1`, the Percent Effect in [1] is -3.41%; in [2], 20.8%; in experiment [3], 4.42%; in the experiment on Trypanosoma cruzi, -2.98%; in experiment [4], 4.3%; in experiment [5], 7.37%. Besides, the Percent Effect in the experiment filed under Homo sapiens was 12.6%; in [6] it was 11.8%; in [7] it was 21.2%; in experiment [8], -7.59%.

As to `CS(=O)(=O)NCc1cc2n(n1)CCCN(Cc1cccc(C#N)c1)C2`, the Percent Effect in experiment [1] is -4.38%; in experiment [2], 8.11%; in experiment [3] it was 22.8%; in the experiment with Trypanosoma cruzi, 7.47%; in experiment [4], 10.8%; in experiment [5], 13%. Besides, the Percent Effect is 18.6% in the experiment filed under Homo sapiens, 7.98% in experiment [6], 19.5% in experiment [7] and 88% in [8].

Regarding `CN(C)Cc1ccc(C2CCCCN2C(=O)c2cc(C3CC3)n[nH]2)cc1` (stereo not given), the Percent Effect was -11.5% in [1]; -2.7% in experiment [2]; 0.279% in experiment [3]; -2.23% with Trypanosoma cruzi; -1.05% in experiment [4]; 11.3% in [5]. The Percent Effect is 19.7% in the experiment filed under Homo sapiens, 5.85% in experiment [6], 9.76% in [7] and -0.312% in [8].

With `COc1cc(C)nc(N2CCN(C(=O)CNC(C)(C)C)CC2)n1`, the Percent Effect was -1.19% in experiment [1]; 5.13% in [2]; -1.55% in experiment [3]; -1.22% in the experiment with Trypanosoma cruzi; 4.51% in experiment [4]; -3.67% in [5]. Moreover, the Percent Effect in the experiment listed under Homo sapiens is 19.9%; in [6] it was 0.478%; in experiment [7], 8.43%; in experiment [8] it was -2.39%.

Turning to `COCc1nc(C(=O)NS(=O)(=O)c2ccc(C)cc2C)cs1`, the Percent Effect in [1] is -3.05%; in [2] it was 0%; in experiment [3], 4.98%; in the experiment with Trypanosoma cruzi, 1.97%; in experiment [4], 4.1%; in [5], -6.23%. Further, the Percent Effect in the experiment filed under Homo sapiens is -17.6%; in experiment [6] it was 2.39%; in [7] it was 1.21%; in experiment [8], -0.274%.

Consider `Cc1ccc(S(=O)(=O)N2CCC3(CC(C(=O)NCC4CC4)=NO3)C2)cc1` (stereo not given), for which the Percent Effect was -5.9% in experiment [1]; 6.49% in experiment [2]; -4.73% in experiment [3]; -4.38% with Trypanosoma cruzi; 0% in experiment [4]; 18.3% in [5]. For the same molecule, the Percent Effect in the experiment filed under Homo sapiens was 5.59%; in experiment [6], 1.58%; in experiment [7] it was 7.69%; in [8], -3.09%.

In the case of `CN1CCOC(CNC(=O)Cc2ccccc2F)C1` (stereo not given), the Percent Effect in experiment [1] was -1.65%; in experiment [2], 15.4%; in [3], -3.95%; in the experiment with Trypanosoma cruzi it was 3.47%; in [4], 4.1%; in experiment [5], 8.11%. The Percent Effect is -18.4% in the experiment filed under Homo sapiens, 7.18% in experiment [6], 25.3% in [7] and -5.49% in [8].

For the molecule `COC(=O)Cn1c(=O)nc2n1C(=O)N(c1ccccc1)C2`, the Percent Effect is -4.54% in [1]; 5.41% in experiment [2]; -1.57% in [3]; -7.27% in the experiment on Trypanosoma cruzi; 5.94% in experiment [4]; 9.76% in [5]. Further, the Percent Effect in the experiment listed under Homo sapiens is 17%; in [6], 3.72%; in experiment [7] it was 9.76%; in experiment [8], -2.64%.

Turning to `CCn1cc(NC(=O)NCc2ccc(CN3CCOCC3)cc2)cn1`, the Percent Effect in [1] was 0.918%; in experiment [2], 13%; in experiment [3] it was 16%; in the experiment with Trypanosoma cruzi, -7.28%; in [4] it was -6.35%; in experiment [5] it was 10%. Also, the Percent Effect in the experiment filed under Homo sapiens is 24.2%; in experiment [6], 4.9%; in [7] it was 11.8%; in [8] it was -1.62%.
